Test results from PMC5540273 (PLoS ONE, 2017).

Experiments:
Conditions in all cases: concentration: 1 μM, replicates: in singlicate; n = 1
[1] = system: T1, ERK8
T1 construct: gene MAPK15

[2] = system: ERN1
[3] = system: T2, FAK
T2 construct: gene PTK2

[4] = system: FER
[5] = system: FES
[6] = system: FGFR1
[7] = system: FGFR2
[8] = system: FGFR3
[9] = system: FGFR4
[10] = system: FGR
[11] = system: FLT1
[12] = system: FLT3-autoinhibited
[13] = system: FLT3
[14] = system: FLT4
[15] = system: FRK
[16] = system: FYN
[17] = system: GAK
[18] = system: T3, GCN2(Kin.Dom.2,S808G)
T3 construct: gene EIF2AK4

[19] = system: GRK1
[20] = system: T4, GRK2
T4 construct: gene ADRBK1
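Also: KINOMEscan kinase panel screen.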

SMILES | %Inh [1] | %Inh [2] | %Inh [3] | %Inh [4] | %Inh [5] | %Inh [6] | %Inh [7] | %Inh [8] | %Inh [9] | %Inh [10] | %Inh [11] | %Inh [12] | %Inh [13] | %Inh [14] | %Inh [15] | %Inh [16] | %Inh [17] | %Inh [18] | %Inh [19] | %Inh [20]
Cc1ccccc1-c1cc(-c2c[nH]nc2-c2ccccn2)ccn1 [GW680061] | 0% | 0% | 0% | 2% | 0% | 0% | 0% | 0% | 0% | 15% | 6% | 0% | 0% | 11% | 13% | 18% | 11% | 25% | 7% | 0%
COC(=O)c1cccc(NC(=O)NC2CCN(c3ccnc(Nc4ccc(OC)cc4)n3)C2)c1 (centres unmarked) [GSK1379746] | 0% | 5% | 0% | 13% | 0% | 0% | 0% | 0% | 4% | 11% | 26% | 0% | 0% | 4% | 11% | 8% | 0% | 0% | 0% | 0%
CS(=O)(=O)Cc1ccc(Nc2nccc(-c3c(-c4cccc(NC(=O)C5CCCCC5)c4)nn4ncccc34)n2)cc1 [GSK350559] | 0% | 33% | 0% | 8% | 0% | 0% | 41% | 16% | 6% | 27% | 63% | 25% | 88% | 52% | 4% | 1% | 14% | 0% | 0% | 44%
Cc1ccc(NC(=O)Nc2ccc(Cl)cc2)cc1-c1ccc(C(=O)Nc2ccncc2)cc1 [GSK1398472] | 0% | 0% | 0% | 15% | 0% | 0% | 39% | 13% | 14% | 18% | 27% | 3% | 22% | 0% | 31% | 0% | 0% | 17% | 0% | 0%
O=C(Nc1n[nH]c2nc(-c3ccco3)c(Br)cc12)C1CCN(Cc2ccccc2)C1.O=C(O)[C@H](O)[C@@H](O)C(=O)O (centres unmarked) [SB-742034] | 2% | 19% | 4% | 0% | 0% | 23% | 0% | 0% | 10% | 6% | 0% | 10% | 7% | 6% | 0% | 0% | 8% | 0% | 42% | 0%
CC(=O)c1c(C)c2cnc(Nc3ccn(C)n3)nc2n(C2CCCC2)c1=O | 17% | 0% | 0% | 9% | 0% | 0% | 0% | 0% | 11% | 0% | 4% | 2% | 0% | 0% | 28% | 0% | 0% | 36% | 0% | 17%
COC(=O)C(Cc1ccccc1)NC(=O)NC1CCN(c2ccnc(Nc3ccc(F)cc3)n2)C1 (centres unmarked) [GSK1379714] | 0% | 0% | 0% | 30% | 0% | 0% | 51% | 26% | 0% | 0% | 33% | 5% | 2% | 0% | 0% | 0% | 0% | 6% | 100% | 0%
COc1cccc(CNC(=O)NC2CCN(c3ccnc(Nc4ccc(F)cc4)n3)C2)c1 (centres unmarked) [GSK1379723] | 60% | 4% | 0% | 6% | 0% | 0% | 3% | 15% | 10% | 8% | 31% | 0% | 0% | 12% | 16% | 0% | 12% | 0% | 13% | 0%
COc1ccc(CSc2nnc(-c3ccc4c(c3)CCO4)o2)cc1 | 0% | 0% | 0% | 0% | 12% | 0% | 0% | 0% | 0% | 14% | 0% | 0% | 0% | 0% | 0% | 0% | 0% | 33% | 0% | 0%
O=c1cc(N2CCOCC2)nc2n(Cc3ccccc3F)ccn12 [GSK2297428] | 0% | 7% | 0% | 36% | 0% | 0% | 12% | 10% | 0% | 4% | 24% | 0% | 0% | 2% | 20% | 0% | 0% | 0% | 0% | 0%
